Assay [1] concerns the target Cytochrome P450 1A2 (Homo sapiens) (UniProt P05177). Kind of assay: p450-cyp1a2 (AID 410). Further: potency means the concentration at half of the fitted maximal effect. The procedure, abridged:
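O-Demethylation of luciferin 6' methyl ether by human CYP1A2 is monitored as luciferase luminescence. Substrate sits at Km (100uM); enzyme is 20nM. Values are scaled to 57 uM furafylline as maximal inhibition.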

In assay [2] the target is Glucocorticoid receptor (Homo sapiens) (UniProt P04150). Kind of assay: GR-EFC Redistribution (AID 451). Further: potency means the concentration at half of the fitted maximal effect. The conditions noted are these: CHO-K1 GR-EFC translocation, beta-gal luminescence, 2 h. The procedure, abridged: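 CHO-K1 cells expressing nuclear EA and GR-ED fragments of b-gal; compounds titrated up to 46 uM final, 2 h at 37 C. GR nuclear translocation read as complemented b-gal luminescence after 1 h RT detection.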

Assay [3] has as its target 3',5'-cyclic-AMP phosphodiesterase 4B (Homo sapiens) (UniProt Q07343). Kind of assay: qHTS Assay for Inhibitors of PDE-IV (AID 607; active means well fitted activation curve with a large enough effect in the main read-out, with a control signal flat, not every such curve was filed as active). The procedure, abridged: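 HEK293 ACTOne cells with CNG channel (1000/well), endogenous PDE4; membrane potential dye, compounds up to 22.9 uM final. Fluorescence Ex 535/Em 590; RO 20-1724 (100 uM final) as reference.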
Assay [4] addresses Cytochrome P450 2C9 (Homo sapiens) (UniProt P11712). Kind of assay: qHTS Assay for Inhibitors and Substrates of Cytochrome P450 2C9 (AID 883; active means well fitted inhibition curve with a large enough effect; further: nearly all actives have a fitted effect of over 60% in size). An outline of the steps:
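10nM CYP2C9 + 100uM Luciferin-H (=KM), 25mM KPO4; cpd 10 min 37C; NADPH regen, 60 min 37C; stop/detect with P450 Glo-Buffer 20 min; luminescence. Norm. to 57uM sulphaphenazole as full inhibition.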

For assay [5], the target named is Cytochrome P450 2D6 (Homo sapiens) (UniProt P10635). Kind of assay: qHTS Assay for Inhibitors and Substrates of Cytochrome P450 2D6 (AID 891; active means well fitted inhibition curve with a large enough effect;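 further: luciferin methyl ether substrate demethylated by CYP2D6 with NADPH regeneration; nearly all actives have a fitted effect of over 60% in size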). The procedure, abridged:
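Luminescent read-out of luciferin formed by 5 nM human CYP2D6 demethylating 30 uM Luciferin-ME EGE (Km level) over 60 min at room temperature after NADPH regeneration addition. Data normalized to full inhibition by 1.43 uM quinidine.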

The target in assay [6] is Cytochrome P450 2C19 (Homo sapiens) (UniProt P33261). The assay can be described thus: qHTS Assay for Inhibitors and Substrates of Cytochrome P450 2C19 (AID 899; active means well fitted inhibition curve with a large enough effect; further: nearly all actives have a fitted effect of over 60% in size). The procedure, abridged: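 Luminescent read-out of luciferin formed from Luciferin-H EGE (10uM, equal to KM). Enzyme 5nM in 50mM KPO4; compound added, 10 min at 37C, then NADPH regenerating system for 60 min at 37C. Full inhibition defined by 57uM ketoconazole.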

The target of assay [7] is Mitogen-activated protein kinase 10 (Mus musculus) (UniProt Q61831). Kind of assay: JNK3 AlphaScreen Assay (AID 530; active means well fitted curve in either direction with a large enough effect, not every such curve was filed as active;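 further: kinase came from lysate of stimulated human HepG2 cells; signal reports phosphorylation of biotinylated GST-cJun 1-79 at Ser73 with 10 µM ATP; series mostly up to about 57 µM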). The procedure, abridged: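 Activity was read by AlphaScreen after JNK3-containing HepG2 lysate (cytokine pre-activated) phosphorylated biotinylated GST-cJun with 10 uM ATP at room temperature. Phospho-Ser73 cJun antibody with Protein-A acceptor beads provided detection.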

Molecules are shown by their SMILES. Values without a mark were called inactive. Inconclusive results are not listed. The source made the active and inactive calls. Unless noted, the call rests on the fitted dose curve.

These results are taken from PubChem BioAssay (NCATS).

Cytochrome P450 1A2 (Homo sapiens), sequence (P05177 whole entry, looked up): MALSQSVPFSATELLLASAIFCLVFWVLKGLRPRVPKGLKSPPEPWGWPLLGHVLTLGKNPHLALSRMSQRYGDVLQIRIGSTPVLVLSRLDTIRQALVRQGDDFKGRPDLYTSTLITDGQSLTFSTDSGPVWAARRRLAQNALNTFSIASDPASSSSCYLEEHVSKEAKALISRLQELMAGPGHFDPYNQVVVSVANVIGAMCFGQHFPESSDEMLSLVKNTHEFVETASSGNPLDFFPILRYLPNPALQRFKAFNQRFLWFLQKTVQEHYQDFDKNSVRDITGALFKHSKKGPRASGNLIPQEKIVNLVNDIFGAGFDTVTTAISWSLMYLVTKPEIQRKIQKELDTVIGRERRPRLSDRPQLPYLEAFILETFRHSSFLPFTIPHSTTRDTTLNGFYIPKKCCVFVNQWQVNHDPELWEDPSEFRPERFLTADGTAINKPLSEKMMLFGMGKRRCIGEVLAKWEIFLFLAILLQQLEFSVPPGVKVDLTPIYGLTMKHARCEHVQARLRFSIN
Cytochrome P450 2D6 (Homo sapiens), sequence (P10635 whole entry, looked up): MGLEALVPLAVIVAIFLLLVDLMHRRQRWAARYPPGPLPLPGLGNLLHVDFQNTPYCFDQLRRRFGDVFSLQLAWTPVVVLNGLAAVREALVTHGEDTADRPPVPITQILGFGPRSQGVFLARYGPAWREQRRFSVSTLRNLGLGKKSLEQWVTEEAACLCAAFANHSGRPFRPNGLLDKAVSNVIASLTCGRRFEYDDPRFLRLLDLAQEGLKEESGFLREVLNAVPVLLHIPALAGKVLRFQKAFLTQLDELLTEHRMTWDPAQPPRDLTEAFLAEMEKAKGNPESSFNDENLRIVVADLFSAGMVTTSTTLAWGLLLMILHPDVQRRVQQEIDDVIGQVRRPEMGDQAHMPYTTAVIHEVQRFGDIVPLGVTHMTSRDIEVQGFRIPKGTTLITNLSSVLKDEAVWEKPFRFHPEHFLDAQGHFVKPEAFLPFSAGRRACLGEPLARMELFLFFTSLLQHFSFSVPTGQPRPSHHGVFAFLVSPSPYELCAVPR
Cytochrome P450 2C19 (Homo sapiens), sequence (P33261 whole entry, looked up): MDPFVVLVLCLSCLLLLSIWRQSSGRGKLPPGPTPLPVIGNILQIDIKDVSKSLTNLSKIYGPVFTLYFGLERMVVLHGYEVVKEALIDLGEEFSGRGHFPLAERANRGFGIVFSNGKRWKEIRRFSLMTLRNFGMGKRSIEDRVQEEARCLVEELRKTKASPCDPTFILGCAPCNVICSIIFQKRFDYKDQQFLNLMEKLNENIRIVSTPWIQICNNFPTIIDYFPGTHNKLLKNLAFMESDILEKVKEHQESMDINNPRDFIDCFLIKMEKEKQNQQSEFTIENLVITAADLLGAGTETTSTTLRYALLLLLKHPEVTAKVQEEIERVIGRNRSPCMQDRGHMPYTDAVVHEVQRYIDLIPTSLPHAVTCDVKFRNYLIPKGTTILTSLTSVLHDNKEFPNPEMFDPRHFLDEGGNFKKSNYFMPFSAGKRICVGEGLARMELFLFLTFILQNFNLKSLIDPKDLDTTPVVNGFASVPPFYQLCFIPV
Glucocorticoid receptor (Homo sapiens), sequence (P04150 whole entry, looked up, the tested form may be a part): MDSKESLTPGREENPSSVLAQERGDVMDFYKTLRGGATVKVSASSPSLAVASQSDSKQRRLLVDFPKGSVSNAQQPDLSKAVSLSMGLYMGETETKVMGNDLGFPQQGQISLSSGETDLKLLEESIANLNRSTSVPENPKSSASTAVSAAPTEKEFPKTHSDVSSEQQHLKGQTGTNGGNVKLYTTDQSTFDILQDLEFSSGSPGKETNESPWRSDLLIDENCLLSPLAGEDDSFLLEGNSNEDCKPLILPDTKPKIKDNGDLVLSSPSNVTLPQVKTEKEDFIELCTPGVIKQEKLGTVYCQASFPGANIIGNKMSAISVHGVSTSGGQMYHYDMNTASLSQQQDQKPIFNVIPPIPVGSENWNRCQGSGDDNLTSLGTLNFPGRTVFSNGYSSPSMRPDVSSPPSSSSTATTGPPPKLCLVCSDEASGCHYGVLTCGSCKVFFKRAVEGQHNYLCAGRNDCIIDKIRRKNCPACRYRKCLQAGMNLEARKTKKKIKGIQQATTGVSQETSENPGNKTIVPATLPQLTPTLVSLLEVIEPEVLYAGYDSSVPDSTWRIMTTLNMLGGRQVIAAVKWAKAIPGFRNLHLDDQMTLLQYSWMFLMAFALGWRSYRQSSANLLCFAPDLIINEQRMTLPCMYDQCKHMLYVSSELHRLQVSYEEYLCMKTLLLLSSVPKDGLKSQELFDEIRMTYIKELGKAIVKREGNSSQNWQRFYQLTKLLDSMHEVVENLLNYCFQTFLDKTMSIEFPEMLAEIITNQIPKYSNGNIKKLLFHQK
3',5'-cyclic-AMP phosphodiesterase 4B (Homo sapiens), sequence (Q07343 whole entry, looked up): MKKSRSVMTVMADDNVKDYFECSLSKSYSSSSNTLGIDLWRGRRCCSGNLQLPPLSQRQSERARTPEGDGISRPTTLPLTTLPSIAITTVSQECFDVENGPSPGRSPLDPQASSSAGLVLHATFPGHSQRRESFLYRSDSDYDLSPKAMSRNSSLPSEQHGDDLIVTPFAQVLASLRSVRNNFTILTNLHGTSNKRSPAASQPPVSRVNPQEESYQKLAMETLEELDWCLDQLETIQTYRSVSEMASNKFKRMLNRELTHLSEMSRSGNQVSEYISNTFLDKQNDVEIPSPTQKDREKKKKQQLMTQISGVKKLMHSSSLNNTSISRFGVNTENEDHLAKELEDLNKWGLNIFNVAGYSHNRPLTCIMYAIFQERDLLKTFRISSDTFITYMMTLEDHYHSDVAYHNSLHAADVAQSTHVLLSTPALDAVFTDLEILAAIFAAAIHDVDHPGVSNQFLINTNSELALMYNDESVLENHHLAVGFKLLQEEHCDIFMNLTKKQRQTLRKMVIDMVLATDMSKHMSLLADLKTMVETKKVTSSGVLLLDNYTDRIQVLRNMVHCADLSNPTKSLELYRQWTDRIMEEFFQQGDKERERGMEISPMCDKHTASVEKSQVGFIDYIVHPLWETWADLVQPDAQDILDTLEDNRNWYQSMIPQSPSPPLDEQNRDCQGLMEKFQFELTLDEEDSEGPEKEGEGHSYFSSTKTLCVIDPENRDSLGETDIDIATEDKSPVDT
Cytochrome P450 2C9 (Homo sapiens), sequence (P11712 whole entry, looked up): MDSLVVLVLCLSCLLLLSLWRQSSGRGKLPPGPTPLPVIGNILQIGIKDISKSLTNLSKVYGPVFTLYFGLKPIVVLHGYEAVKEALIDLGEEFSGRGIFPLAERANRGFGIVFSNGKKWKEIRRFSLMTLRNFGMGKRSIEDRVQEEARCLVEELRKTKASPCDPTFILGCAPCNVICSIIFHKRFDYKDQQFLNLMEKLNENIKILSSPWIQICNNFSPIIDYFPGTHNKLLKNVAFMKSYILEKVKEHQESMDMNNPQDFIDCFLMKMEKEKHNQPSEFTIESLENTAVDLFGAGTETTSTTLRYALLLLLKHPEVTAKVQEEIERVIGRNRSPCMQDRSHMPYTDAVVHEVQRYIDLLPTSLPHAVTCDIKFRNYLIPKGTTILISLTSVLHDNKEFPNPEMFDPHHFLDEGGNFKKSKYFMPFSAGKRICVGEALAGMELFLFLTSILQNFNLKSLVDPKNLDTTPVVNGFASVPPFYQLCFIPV

For `CC(C)[C@@H](CC(=O)N[C@@H]1CCCC[C@H]1C(=O)N[C@H](CC(=O)N[C@@H](CCC(=O)O)CC(=O)O)Cc1c[nH]c2ccccc12)NC(=O)C[C@H](Cc1c[nH]c2ccccc12)NC(=O)[C@@H]1CNCC[C@H]1N`, the Potency entry in assay [1], in assay [3], in assay [4], in assay [5] and in assay [6] was “inactive” throughout. Further, the Potency in assay [2] is greater than 46 µM.
On to `CC(C)C[C@@H](CC(=O)N[C@H](CC(=O)N[C@@H]1CCCC[C@H]1C(=O)N[C@H](CC(=O)N[C@@H](CCC(=O)O)CC(=O)O)CC(C)C)C(C)C)NC(=O)[C@@H]1CCCC[C@H]1N`, for which the Potency result in assay [1], in assay [7], in assay [3], in assay [5] and in assay [6] was “inactive” throughout. In addition, in assay [2], the Potency is greater than 46 µM.
On to `CCC[C@@H]1C[C@@]1(CCC)C(NC(=O)c1ccc(-c2ccccc2)cc1)c1cccc(Cl)c1` (stereo not given in full), for which the Potency entry in assay [1], in assay [7] and in assay [3] was “inactive” each time.
`CC(C)[C@@H](CC(=O)N[C@@H]1CCNC[C@H]1C(=O)N[C@H](CC(=O)N[C@@H](CCC(=O)O)CC(=O)O)Cc1c[nH]c2ccccc12)NC(=O)C[C@H](CO)NC(=O)[C@@H]1CNCC[C@H]1N`: the Potency result in assay [1], in assay [3], in assay [5] and in assay [6] was “inactive” in each case. In assay [2], the Potency was greater than 46 µM.
On to `CCC#CCOCC(=S)Nc1ccccc1`, for which the Potency in assay [1] was 15.8 µM (active). Further, the Potency result in assay [7] and in assay [3] was “inactive” each time.
As for `COc1cc(/C=C\C(=O)N2CCCCC2=O)cc(OC)c1OC`, the Potency is 0.1 µM (active) in assay [1] and greater than 46 µM in assay [2]. In addition, the Potency entry in assay [4], in assay [5] and in assay [6] was “inactive” throughout.
Take `CCc1c2c(nc3cccc(OC)c13)OC(CC)C2` (stereo not given): the Potency in assay [1] is 2 µM (active). In addition, the Potency entry in assay [7] was “inactive”.
